Screen size: about 400,000 compounds; about 2,100 (0.53%) were called active. Roughly 14% stayed inconclusive and do not appear here. No rule for the calls is given here. The entries come from a sample that favours actives as a whole.
target: Ataxin-2 (Homo sapiens) (UniProt Q99700); experiment: qHTS for Inhibitors of ATXN expression.; type: functional
Sequence (Q99700 whole entry): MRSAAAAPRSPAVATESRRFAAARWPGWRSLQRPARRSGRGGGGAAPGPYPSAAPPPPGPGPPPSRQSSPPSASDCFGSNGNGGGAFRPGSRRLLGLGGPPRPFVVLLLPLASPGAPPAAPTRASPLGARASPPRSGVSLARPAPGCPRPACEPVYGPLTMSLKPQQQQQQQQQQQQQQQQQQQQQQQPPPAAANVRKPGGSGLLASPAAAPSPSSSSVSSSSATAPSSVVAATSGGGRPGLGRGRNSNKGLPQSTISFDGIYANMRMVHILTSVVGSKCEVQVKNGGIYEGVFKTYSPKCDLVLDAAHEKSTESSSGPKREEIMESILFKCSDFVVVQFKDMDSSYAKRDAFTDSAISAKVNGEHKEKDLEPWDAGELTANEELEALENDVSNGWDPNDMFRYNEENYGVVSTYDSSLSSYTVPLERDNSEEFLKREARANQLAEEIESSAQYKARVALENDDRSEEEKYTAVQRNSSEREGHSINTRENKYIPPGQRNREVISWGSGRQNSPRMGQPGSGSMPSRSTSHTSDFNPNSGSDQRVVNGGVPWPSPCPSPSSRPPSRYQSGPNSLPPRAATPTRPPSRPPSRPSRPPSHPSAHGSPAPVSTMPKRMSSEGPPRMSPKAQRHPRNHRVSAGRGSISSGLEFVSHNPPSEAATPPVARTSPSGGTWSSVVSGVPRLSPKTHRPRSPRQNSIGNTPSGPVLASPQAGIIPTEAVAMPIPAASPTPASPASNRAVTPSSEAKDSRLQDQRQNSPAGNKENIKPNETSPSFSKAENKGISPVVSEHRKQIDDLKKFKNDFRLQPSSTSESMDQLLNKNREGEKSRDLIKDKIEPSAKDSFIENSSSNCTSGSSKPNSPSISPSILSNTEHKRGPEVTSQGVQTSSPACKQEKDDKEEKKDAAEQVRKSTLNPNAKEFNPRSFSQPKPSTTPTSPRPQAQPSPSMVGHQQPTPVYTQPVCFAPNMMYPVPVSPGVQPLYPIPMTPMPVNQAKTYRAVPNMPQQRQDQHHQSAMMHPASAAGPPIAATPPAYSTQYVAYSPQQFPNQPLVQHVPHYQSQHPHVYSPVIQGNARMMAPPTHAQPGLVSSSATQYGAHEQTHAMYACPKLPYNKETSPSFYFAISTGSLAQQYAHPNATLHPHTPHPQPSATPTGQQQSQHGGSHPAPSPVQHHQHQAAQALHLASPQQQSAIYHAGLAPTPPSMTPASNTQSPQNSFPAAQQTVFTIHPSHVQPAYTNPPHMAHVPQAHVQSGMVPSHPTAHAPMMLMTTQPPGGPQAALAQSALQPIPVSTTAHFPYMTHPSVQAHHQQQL

SMILES | Potency
CCOC(=O)N1CCN(C(=O)CSc2nc(O)c3cnn(-c4ccc(C)cc4)c3n2)CC1 | inactive
CCc1ccc(/C=C(/C#N)c2nc(-c3ccc(C)cc3)cs2)cc1 | inactive
Cc1cccc2c(=O)n(C(=O)c3ccccc3)c(N)nc12 | inactive
Cc1ccc(-c2ccc(/C=C3\SC(N4CCOCC4)=NC3=O)o2)cc1 | inactive
NC(=S)NN=Cc1nccc2c(C(F)(F)C(F)(F)C(F)(F)F)cccc12 | 1 µM (active)
O=C1NC2c3c(I)sc(I)c3C(=O)C2O1 (configuration not stated) | 39.8 µM (active)
Cc1nc(NC(=O)CSc2nnc(C3CC3)n2C)sc1C | inactive
CCN1/C(=C/c2ccc3cc(C)ccc3[n+]2CC)Sc2ccccc21 | 14.1 µM (active)
Cc1ccc(-c2nnn(CC(=O)N(c3cccc(F)c3)C(C(=O)NC(C)(C)C)c3ccco3)n2)o1 (configuration not stated) | inactive
CCOC(=O)N1CCN(CC(O)COc2cc(C)cc(C)c2)CC1 (configuration not stated) | inactive
Cc1cccn2c(=O)c3cc(C(=O)NC4CCCC4)c(=N)n(CCc4ccccc4)c3nc12 | inactive
COc1cccc(-c2ccc3c(N)c(C(=O)Nc4ccccc4C)sc3n2)c1 | inactive
CCCCNc1c(-c2ccc(OC)c(Sc3ccc(OC)cc3)c2)nc2cnccn12 | inactive
CC1(C)NC(=O)N(CC(=O)N2CCN(S(=O)(=O)c3cc(Cl)ccc3Cl)CC2)C1=O | inactive
C[C@H](CO)N1C[C@H](C)[C@H](CN(C)C(=O)c2ccccc2)OCc2ccccc2-c2c(n(C)c3ccccc23)C1=O | 22.4 µM (active)
CCSC1=NCCN1S(=O)(=O)c1ccc2ccccc2c1 | inactive
CCOc1ccccc1NC(=O)C1CCC(CNc2c(N3CCCCC3)c(=O)c2=O)CC1 (configuration not stated) | inactive
CCOc1ccc2nc3sc(C(=O)N4CCOCC4)c(N)c3cc2c1 | inactive
O=C(NCc1ccc(S(=O)(=O)Nc2ccccc2Cl)s1)c1ccccc1 | inactive

SMILES | Potency
COCC(=O)OC1CCn2c1nc1c2C(=O)C(C)=C(NC(C)=O)C1=O (configuration not stated) | 10 µM (active)
Cc1cc(N=Nc2ccc(C)c(N=Nc3cc(C)c(N)cc3N)c2)c(N)cc1N | 39.8 µM (active)
CCNc1nc(NCC)n2c(SC(C(=O)Nc3cc(Cl)cc(Cl)c3)c3ccccc3)nnc2n1 (configuration not stated) | 39.8 µM (active)
O=c1oc2c(O)cccc2cc1-c1nc2ccccc2[nH]1 | inactive
CCc1cc2c(COC(=O)c3cc(S(=O)(=O)N4CCOCC4)ccc3F)cc(=O)oc2cc1O | inactive
CCn1cc(C2C3=C(O)CCCC3=NC(C)=C2C(=O)Nc2ccc(Br)cn2)c(C)n1 (configuration not stated) | inactive
CN(C)S(=O)(=O)c1cccc(NC(=O)CSc2cccc3cccnc23)c1 | 39.8 µM (active)
NC(=O)c1ccc(Oc2ccc(Cl)cc2)c([N+](=O)[O-])c1 | inactive
CCOC(=O)c1cc2c(=O)n3ccccc3nc2n(C(C)C)/c1=N/C(=O)c1ccco1 | inactive
CN(C(=O)/C=C/c1ccc([N+](=O)[O-])s1)c1ccccc1 | 33.6 µM (active)
Cc1ccc(Nc2nc(N)nc(CCl)n2)cc1 | 4.74 µM (active)
Cc1cccn2c(=O)c(C=O)c(N3CCCCC3)nc12 | inactive
c1ccc(COc2ncnc3c2ncn3CCCNCC(c2ccccc2)c2ccccc2)cc1 | 25.1 µM (active)
CN(Cc1cn(C)nc1-c1ccc(Oc2ccccc2)cc1)Cc1cnc2ccccn12 | 35.5 µM (active)
COc1ccc(C(=O)Nc2ccccc2N2CCOCC2)cc1S(=O)(=O)N1CCOCC1 | inactive
COc1cc(/C=C/C(=O)O)ccc1OS(=O)(=O)c1cc(C)ccc1C | inactive
CC1CCCCC1NC(=O)COC(=O)c1c2c(nc3ccccc13)/C(=C\c1ccco1)CC2 (configuration not stated) | inactive
CC(C)(C)c1ccc2c(c1)N(CC(=O)N1CCCC1)C(=O)CO2 | inactive
CC(=O)Oc1c(-c2ccc(Br)o2)oc2ccccc2c1=O | inactive

SMILES | Potency
O=C(N/N=C/c1ccc(N2CCOCC2)cc1)c1ccccc1NS(=O)(=O)c1cccs1 | inactive
C=CCOc1ccc(C2C(C(=O)c3ccco3)=C(O)C(=O)N2c2nnc(C)s2)cc1 (configuration not stated) | inactive
CCCCN1CC(c2nc3ccccc3n2CCCCOc2ccc(C)c(C)c2)CC1=O (configuration not stated) | 39.8 µM (active)
COC(=O)c1ccc(NC(=O)c2c(NCc3ccc(C)o3)sc3c2CCCC3)cc1 | 35.5 µM (active)
COc1cc(/C=C2/C(=N)N3C(SC)=NSC3=NC2=O)ccc1OC(=O)c1ccco1 | inactive
COC(=O)c1ccc(C(=O)OC)c(NC(=S)N2CCN(c3ccccc3F)CC2)c1 | inactive
CCOc1ccccc1CNS(=O)(=O)c1c[nH]cn1 | inactive
CCOc1ccc(CCNC(=O)C2CCCN(c3nnc(C)c4c(C)n(-c5ccccc5)nc34)C2)cc1 (configuration not stated) | 31.6 µM (active)
CC(C)(C)OC(=O)NCCCCCNC(=O)c1[nH]cnc1C(=O)Nc1cc(Br)ccc1F | 39.8 µM (active)
CC1CCC2C(=O)N(c3ccc(C(=O)Oc4cccc5cccnc45)cc3)C(=O)C2C1 (configuration not stated) | inactive
N=c1n(CC(=O)c2ccc(Br)cc2)c2ccccc2n1Cc1ccccc1 | 31.6 µM (active)
CCN(CC)S(=O)(=O)c1cc([N+](=O)[O-])ccc1NNC(=O)Nc1ccc(Cl)c(Cl)c1 | 39.8 µM (active)
c1ccc(C2=NN(c3ccccc3)CC2)cc1 | inactive
Nc1cccc2c1C(=O)N(C(=O)c1cccc(S(=O)(=O)N3CCCC3)c1)C2=O | inactive
CSCCC(NC(=O)C1CCCC1)c1nnc2ccccn12 (configuration not stated) | inactive
C=CCNC(=S)Nc1cccc(NC(=S)NCC=C)c1 | inactive
COCCCNc1nc2c(-c3cccc(C)c3)nnn2c2ccccc12 | inactive
CCOCCCn1c(=N)c(C(=O)NCC2CCCO2)cc2c(=O)n3cccc(C)c3nc21 (configuration not stated) | inactive
COc1ccc(NC(=S)N2CCC(C(=O)c3ccc(Cl)cc3)CC2)cc1 | inactive

Source: ChEMBL document CHEMBL1201862, “PubChem BioAssay data set” (2004)
